Source: PubChem BioAssay (NCI)
About 83,000 compounds went through this panel and 20% of them were active in at least one assay; those are over-represented in the sample as a whole.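 Assay: single dose, 48 h. Readout: percent growth (0 = no net growth; negative = cell death). Active: <10.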 Unmarked numbers belong to inactive results. The source made the active and inactive calls.

Assays:
Assay in all cases: NCI-60 one-dose screen, 48 h (100 = growth as untreated, 0 = no growth, -100 = all killed)
Conditions in all cases: 10 µM unless noted
[1] = system: DU-145 prostate
[2] = system: K-562 leukemia
[3] = system: MALME-3M melanoma
[4] = system: MDA-MB-231 breast
[5] = system: RXF 393 renal
[6] = system: SF-268 CNS
[7] = system: SF-295 CNS
[8] = system: SF-539 CNS
[9] = system: UACC-257 melanoma
[10] = system: M14 melanoma
[11] = system: HCT-15 colon
[12] = system: HT29 colon
[13] = system: SNB-75 CNS
[14] = system: SNB-19 CNS
[15] = system: U251 CNS
[16] = system: PC-3 prostate
[17] = system: SK-MEL-5 melanoma
[18] = system: UACC-62 melanoma
[19] = system: LOX IMVI melanoma
[20] = system: SK-MEL-28 melanoma

SMILES	growth [1]	growth [2]	growth [3]	growth [4]	growth [5]	growth [6]	growth [7]	growth [8]	growth [9]	growth [10]	growth [11]	growth [12]	growth [13]	growth [14]	growth [15]	growth [16]	growth [17]	growth [18]	growth [19]	growth [20]
O=C(Nc1ccccc1-c1nc2ccccc2c(=O)[nH]1)c1cc2ccccc2[nH]1	102%	94.1%	107%	79.7%	98.4%	91.9%	91.3%	89.5%	83.4%	91.7%	98.6%	91.6%	63%	93.4%	92.3%	78.3%	81.2%	84.9%	88%	99.9%
O=C1C=C[C@]2(C[C@@H](c3cccc(C(F)(F)F)c3)O[C@@H](c3cccc(C(F)(F)F)c3)O2)O1	28.7%	-4.01% (active)	36.4%	-57.2% (active)	-0.258% (active)	-27.1% (active)	46.1%	-69.6% (active)	59.6%	44.8%	-33.8% (active)	-24.2% (active)	57.9%	33.2%	28.6%	7.18% (active)	-58.2% (active)	-38.6% (active)	-84.6% (active)	48.6%
Cc1ccccc1NC(=O)N/C(N)=N/c1nc(-c2cccc([N+](=O)[O-])c2)cs1	69.3%	9.08% (active)	33%	50.4%	56.7%	64%	15.8%	41.1%	51.5%	19%	24.8%	17.1%	-9.74% (active)	44.1%	40.4%	58%	49.3%	34.1%	-10.5% (active)	54.1%
Cc1occc1-c1n[nH]c(=S)n1N1C(=O)CSC1=S	108%	103%	98%	101%	112%	97%	101%	98.5%	109%	102%	101%	105%	80.9%	97%	100%	97.2%	101%	91.4%	94.1%	106%
CN(C)CC1=NC2SC=C(c3ccccc3)C2C(=O)N1CC#N (stereo not given)	111%	60%	83.1%	92%	81.3%	109%	99.2%	101%	108%	105%	105%	101%	87.6%	108%	104%	71.4%	107%	87.3%	99.7%	119%
O=C1Nc2ccccc2/C1=C/c1cn(C(=O)c2c(Cl)cccc2Cl)c2ccccc12	59.3%	45.7%	117%	55.1%	-4.11% (active)	56.6%	44.5%	67.4%	79.2%	66.2%	31%	69.7%	54.7%	68.7%	35.8%	41.7%	63.1%	36.7%	48.4%	81.5%
COc1ccc(OC)c2c1[nH]c(=O)c1c3ncccc3cn21	26.3%	32%	60.2%	41.4%	12.7%	34.2%	-3.56% (active)	37.2%	37.4%	39.7%	22.8%	-9.43% (active)	59.7%	30.3%	22.5%	33.6%	33.3%	23.4%	8.59% (active)	64.3%
N=C1C(c2nc(-c3ccc(Br)cc3)cs2)=C(O)CN1CC1CCCO1 (stereo not given)	69.7%	64.1%	112%	90.9%	83%	87.9%	91.5%	81.4%	84.3%	91.5%	89.5%	97.5%	78.5%	87.4%	74.9%	7.86% (active)	102%	105%	60.7%	107%
